# Assay outcomes from PubChem.
# NPR1 antag – human Npr1 receptor antagonism; actives 1.6% (n = 76,000); Potency, µM (top dose mostly 46.3 µM), for the others: at the highest dose activity change, negative = inhibition, actives largely listed as inhibitors; AID 1347048; HEK293 hNpr1 GloSensor cGMP, ANP-stimulated luminescence; calls by dose curve; further: on the % scale 0 is the no-effect control and ±100 the full control effect; nearly all actives have a fitted effect of over 60% in size
#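 Compound pre-incubated 30 min at room temperature on GloSensor-loaded HEK293 cells stably carrying hNpr1 and the pGS-40F cGMP biosensor. Stimulation uses hNppA at 0.1 nM final; luminescence is taken at baseline and 20 min post-agonist.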
# 3T3 cytotox – cytotoxic compounds in NIH 3T3 cells; actives 4.3% (n = 94,000); Potency, µM (top dose mostly 96.7 µM), for the others: top-dose activity change, negative = cytotoxicity, actives largely listed as inhibitors; AID 1345082; NIH 3T3 viability, CellTiter-Glo ATP luminescence, 48-72 h; further: on the % scale 0 is the no-effect control and ±100 the full control effect; nearly all actives have a fitted effect of over 55% in size
#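 ATP-dependent luminescence (CellTiter-Glo) served as the viability signal for NIH 3T3 cells treated with compound for 48 or 72 hr at 37 °C.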
# FLuc inh-1 – inhibitors of firefly (Photinus pyralis) luciferase; P08659; purified P. pyralis luciferase, luminescence, biochemical; Potency, µM (doses to about 115 µM), most hits filed as inhibitors; actives 2.5% (n = 76,000); AID 1347043; further: on the % scale 0 is the no-effect control and ±100 the full control effect; nearly all actives have a fitted effect of over 65% in size
# Target sequence (P08659 whole entry, looked up): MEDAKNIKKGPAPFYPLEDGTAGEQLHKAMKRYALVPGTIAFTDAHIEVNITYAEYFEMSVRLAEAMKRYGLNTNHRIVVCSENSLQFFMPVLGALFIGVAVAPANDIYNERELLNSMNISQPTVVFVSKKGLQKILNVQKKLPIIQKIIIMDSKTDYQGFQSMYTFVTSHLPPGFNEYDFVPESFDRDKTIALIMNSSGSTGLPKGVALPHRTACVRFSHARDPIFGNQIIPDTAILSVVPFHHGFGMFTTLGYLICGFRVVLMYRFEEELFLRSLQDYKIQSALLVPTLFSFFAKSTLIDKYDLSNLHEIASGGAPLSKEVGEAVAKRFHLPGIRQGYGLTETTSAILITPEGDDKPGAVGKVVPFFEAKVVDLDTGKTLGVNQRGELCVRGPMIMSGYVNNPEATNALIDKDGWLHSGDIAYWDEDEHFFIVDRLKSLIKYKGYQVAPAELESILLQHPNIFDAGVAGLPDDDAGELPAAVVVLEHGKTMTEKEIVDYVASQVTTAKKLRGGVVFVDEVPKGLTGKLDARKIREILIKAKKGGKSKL
#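 Inhibitors were tested against purified firefly luciferase in a biochemical, low-substrate format (both substrates at 10uM) and luminescence measured with a CCD imager.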
# HEK cytotox – cytotoxic compounds in HEK 293 cells; Potency, µM (highest dose often 115 µM), for the others: top-dose activity change, negative = cytotoxicity, most hits filed as inhibitors; HEK 293 viability, ATP luminescence (CellTiter-Glo), 48-72 h; AID 1345083; actives 6.6% (n = 94,000); further: on the % scale 0 is the no-effect control and ±100 the full control effect; nearly all actives have a fitted effect of over 60% in size
#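 Viability of HEK 293 cells, plated at 250 cells/well, was judged by cellular ATP after compound treatment for 48 or 72 hr. Luminescence was imaged 10 min after CellTiter-Glo addition at room temperature.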
# FLuc SDR no ATP – stabilizes firefly luciferase without ATP; actives 7.8% (n = 1,300); AID 1963318; shares compounds with FLuc inh-1; Purified FLuc-C-HiBiT, Nano-Glo HiBiT luminescence, no ATP; Potency, µM (series often up to 32.7 µM), without a hit: at the top dose activation (signal gain), usual class: activators; further: nearly all actives have a fitted effect of over 55% in size
# FLuc SDR ATP – firefly luciferase binding stabilization, ATP added | Potency, µM (titrated, usually from 32.7 µM), inactives show at the top dose activation (gain of signal), hits mostly activators | actives 8.7% (n = 1,300) | purified FLuc-C-HiBiT + ATP, HiBiT complementation luminescence | shares compounds with FLuc inh-1;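 further: signal reports ligand binding via conformational change of the enzyme rather than luciferase catalysis; % of control where 0% means no effect; nearly all actives have a fitted effect of over 55% in size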
# FLuc inh-2 – inhibitors of firefly luciferase enzymatic activity | shares compounds with FLuc inh-1 | purified FLuc-C-HiBiT enzyme, luciferin luminescence | Potency, µM (doses to about 32.7 µM), without a hit: at the top dose activity change, negative = inhibition, hits mostly inhibitors | actives 42% (n = 1,300); further: on the % scale 0 is the no-effect control and ±100 the full control effect; nearly all actives have a fitted effect of over 70% in size
# Numbers without * were called inactive; i = inactive; ? = inconclusive; / = no result shown; [ ] = dose if it differs, or a comment. Rows were chosen to be rich in hits. Some 11% of all compounds tested hit in one or more screens of this group. Unless noted, the call rests on the fitted dose curve; in most records, active means well fitted curve in the direction sought with a large enough effect; inconclusive means small, poorly fitted or top-dose-only effect, or another doubt; inactive means no such curve, though single readings can be large; an effect the other way counts as inactive or inconclusive. Potency means the concentration at half of the fitted maximal effect.
SMILES,NPR1 antag,3T3 cytotox,FLuc inh-1,HEK cytotox,FLuc SDR no ATP,FLuc SDR ATP,FLuc inh-2
CCOC(=O)C1CCCN(C(=O)c2nc3sccn3c2-c2ccc(C)cc2)C1 (stereo not drawn),/,-5.0%,/,-8.3%,/,/,/
O=C(Nc1ccc([C@H]2OCC(=O)N(C3CCOCC3)[C@@H]2CO)cc1)c1ccc(C(F)(F)F)cc1,-0.2%,-17.9%,10µM*,-5.0%,?,14.6%,?
COc1ccc(CCNC(=O)c2cc3c(=O)[nH]c(C)cn3n2)cc1OC,7.1%,-13.3%,i,0.7%,/,/,/
O=C(NC1CCN(c2cc(-c3ccccc3)[nH]n2)C1)c1cccs1 (stereo not drawn),-13.9%,?,i,?,/,/,/
O=C(c1nc2sccn2c1-c1ccncc1)N1CCCCC1,/,4.6%,/,-4.5%,/,/,/
COc1cccc(-c2ncc3c(n2)OCCN(c2ccccc2)C3=O)c1,8.91µM*,8.91µM*,0.398µM*,10µM*,3.21µM*,?,1.8µM*
Clc1cccc(-c2nc(-c3ccccn3)no2)c1,/,/,/,/,3.94µM*,?,0.989µM*
COc1ccccc1C(=O)N[C@@H]1CN(c2ccccn2)C[C@H]1CN(C)C,4.2%,-12.2%,i,-10.0%,/,/,/
Cc1nccn1CCN(C)c1ccc(-c2nc(COc3ccccc3)no2)cn1,?,?,12.6µM*,?,19.7%,18.3%,9.89µM*
COc1ccc(Cl)cc1S(=O)(=O)N1CCCC(Cn2cnc3cccnc32)C1 (stereo not drawn),-14.2%,?,i,?,/,/,/
CCCc1nc(C(=O)N[C@@H]2CCOC[C@H]2Oc2ccccn2)cs1,-24.5%,-21.0%,i,-25.8%,/,/,/
Cc1cccc(-n2nc(C)c(CCC(=O)N3CCSCC3)c2Oc2ccc(F)cc2F)c1,-14.0%,?,i,?,/,/,/
Cc1ccc(NC(=O)N2CCC(CCNC(=O)C3CC3)CC2)cc1F,-13.9%,-16.9%,11.2µM*,-11.7%,?,?,?
Cc1ccc(-c2ncc(NC(=O)c3cccs3)cn2)cc1,-1.7%,i,?,-0.3%,/,/,/
O=C(O)c1ccc(-c2noc(-c3ccc(F)cc3)n2)cc1,/,/,/,/,?,0.556µM*,0.442µM*
Cc1cccc(OCCn2nnc3sc4c(c3c2=O)CCCC4)c1,/,/,/,/,7.5%,5.2%,?
CCC1Oc2ccc(NC(=O)c3ccccc3)cc2CN(Cc2ccc(OC)cc2)C1=O (stereo not drawn),-15.7%,?,i,?,/,/,/
COCC(=O)Nc1nc2c(s1)C[C@]1(C)CC[C@@H]3[C@H](OC(=O)[C@H]3C)[C@H]1[C@@H]2C,5.62µM*,-20.8%[138 µM],0.631µM*,?,6.4µM*,4.53µM*,1.61µM*
CCC(=O)N1CCC(Cc2ncc(C)n2CCOC)C1 (stereo not drawn),0.1%,-21.9%,i,-31.2%,/,/,/
O=C1c2cnc(-c3cccc(F)c3)nc2OCCN1c1ccccc1,-29.2%[70.6 µM],?,0.891µM*,100µM*,?,?,14.3µM*
Cc1nc(CCNC(=O)c2ccc(C(F)(F)F)cc2)no1,-1.1%,-11.1%,i,1.0%,/,/,/
COc1ccccc1-n1nc(-c2c(C)nc3scc(CC(=O)NCc4ccccc4)n3c2=O)cc1C,3.0%,-7.4%,i,i,/,/,/
COc1ccc(-c2cn3nc(N4CCCC(C(=O)NCc5ccccc5OC)C4)sc3n2)cc1 (stereo not drawn),/,/,/,/,14.6%,13.3%,?
Cc1ccc(OCC(=O)Nc2cccc(-c3nc4ccccc4s3)c2)cc1,/,/,/,/,13.6%,13.0%,9.89µM*
Cc1ccc2sc(-c3ccc(N)cc3)nc2c1,/,/,/,/,3.13µM*,?,0.279µM*
SMILES,NPR1 antag,3T3 cytotox,FLuc inh-1,HEK cytotox,FLuc SDR no ATP,FLuc SDR ATP,FLuc inh-2
COc1ccc(-c2cc(N3CCCN(C(=O)Cc4c[nH]c5ccccc45)CC3)n[nH]2)cc1,-22.9%,?,i,?,/,/,/
O=C(CSc1nnc2ccccn12)Nc1cccc(-c2nc3ccccc3s2)c1,/,/,/,/,12.5%,9.2%,-6.8%
Cc1ccc(C)c(-n2nc(-c3c(C)nc4scc(CC(=O)NC(C)C(C)C)n4c3=O)cc2C)c1 (stereo not drawn),5.2%,-25.8%,i,?,/,/,/
CCNC(=O)c1coc(COc2ccc3c(c2)C(c2ccc(F)cc2)N(C(=O)CC(C)C)CC3)n1 (stereo not drawn),-18.0%,?,i,?,/,/,/
CC(C)CCN1CCC2(C1)C(=NC1CCCCC1)NC(=O)N2c1cccnc1 (stereo not drawn),/,?,/,i,/,/,/
C[C@H](C(=O)N(C)CCC#N)C1CC[C@@]2(C)Cc3sc(NC(=O)c4cccn4C)nc3[C@@H](C)[C@@H]2[C@H]1O (stereo partly drawn),?,?,5.01µM*,?,30.1%,?,7µM*
CN(C1CCc2ccccc2C1)[S+](=O)([O-])c1cccs1 (stereo not drawn),3.3%[70.6 µM],?,i,?,12.0%[49.3 µM],6.4%[49.3 µM],-9.1%[49.3 µM]
CCn1ncc(NC(=O)Cn2ncc3cc(-c4ccc(N(C)C)cc4)ccc32)n1,?,?,0.251µM*,?,?,?,0.785µM*
CCn1ncc(NC(=O)Cn2ncc3cc(-c4ccc(C)cc4F)ccc32)n1,?,-64.9%,14.1µM*,-54.4%,20.0%,12.5%,?
CO[C@H]1C(=O)N(C2CCN(C(=O)Cn3ccc(C)n3)CC2)[C@H]1c1ccncc1,2.5%,-4.3%,i,-4.7%,/,/,/
COc1ccc(C(=O)Nc2nc3c(s2)C[C@@H]2[C@](C)(CO)[C@H](O)CC[C@@]2(C)[C@@H]3CC(=O)N2CCOCC2)cc1,-4.9%,-14.0%,i,-14.4%,/,/,/
O=C(O)c1ccc(-c2noc(-c3ccc(C(F)(F)F)cc3)n2)cc1,/,/,/,/,?,0.442µM*,0.313µM*
Cc1ccc(-c2nc(-c3ccccn3)no2)cc1Cl,/,/,/,/,4.42µM*,?,0.624µM*
COc1ccc(F)cc1-c1ccc(COc2ccc3c(cnn3CCC(=O)O)c2)cc1,1.8%[70.6 µM],-31.2%[138 µM],22.4µM*,?,15.8%[49.3 µM],9.7%[49.3 µM],?
COc1cc(Cl)ccc1-c1ccc(COc2ccc3c(cnn3CCC(=O)O)c2)cc1,-1.1%[70.6 µM],-16.7%[138 µM],50.1µM*,?,9.1%[49.3 µM],6.7%[49.3 µM],?
COc1cccc(CNC(=O)N2c3ccccc3CC2c2noc(C3CCOCC3)n2)c1 (stereo not drawn),-3.7%,-29.7%,5.01µM*,-22.6%,13.7%,14.4%,?
CCNc1cc(N2CCC(CCC(=O)O)CC2)ncn1,0.0%,-8.0%,31.6µM*,10.8%,12.8%,9.89µM*,5.56µM*
C=C1[C@H](CO)[C@@H](O)C[C@@H]1n1cnc2c(=O)[nH]c(N)nc21,/,/,/,/,13.0%,9.6%,5.8%
